Measurements from PubChem BioAssay AID485344 (National Center for Advancing Translational Sciences (NCATS), 2010).
The whole screen tested about 340,000 compounds, of which about 6,900 (2%) were called active. No stated cut-off is given here; in the data, active means inhibition above about 30%; inactive means below that, where a call was filed. Many of the other results were omitted from the sample, so actives are more common in it than they were.
Further: 0% is about no effect.

What follows are molecules tested against D(2) dopamine receptor (Homo sapiens) (UniProt P14416) (assay: HTS Assay for Allosteric Antagonists of the Human D2 Dopamine Receptor: Primary Screen for Antagonists). Conditions: HEK293 TREx D2 cells, calcium flux, dopamine EC80; at 10 µM; active compounds read high.
Sequence of D(2) dopamine receptor (Homo sapiens) (P14416 whole entry, looked up): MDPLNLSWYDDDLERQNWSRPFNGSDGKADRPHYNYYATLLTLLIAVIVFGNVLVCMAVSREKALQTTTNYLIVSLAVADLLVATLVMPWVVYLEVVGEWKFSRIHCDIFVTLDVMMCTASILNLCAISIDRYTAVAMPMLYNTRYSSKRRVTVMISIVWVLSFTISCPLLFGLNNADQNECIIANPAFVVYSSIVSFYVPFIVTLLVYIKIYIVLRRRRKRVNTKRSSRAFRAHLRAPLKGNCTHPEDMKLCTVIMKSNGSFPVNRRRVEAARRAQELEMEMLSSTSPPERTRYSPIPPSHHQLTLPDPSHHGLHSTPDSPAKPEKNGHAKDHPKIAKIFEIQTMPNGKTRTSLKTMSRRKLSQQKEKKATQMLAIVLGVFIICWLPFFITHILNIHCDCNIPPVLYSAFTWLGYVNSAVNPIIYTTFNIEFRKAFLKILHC
How it was run: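 Dopamine at EC80 is the agonist stimulus; test compounds precede it by 180 s. Calcium flux read kinetically in a force-coupled, inducible HEK293 T-REx D2 cell line.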
For `O=C(CSc1nnc(N2CCOCC2)n1-c1cccc(F)c1)N1CCN(c2ccccn2)CC1`, the inhibition was 4.3% (inactive). For `CC(C)(CNC(=O)CNC(=O)C1CCCCC1)N1CCOCC1`, the inhibition was -45.4% (inactive). With `Cc1cccc(C)c1NC(=O)COC(=O)c1c(C)nn(-c2ccccc2)c1C` the inhibition was 1.57% (inactive). In the case of `Cc1n[nH]c(=O)c2c(NC(=O)CSc3ccccc3F)oc(C)c12`, the inhibition is reported as 0.909% (inactive). For `COC(=O)c1ccc(Cc2ccccc2)o1`, the inhibition was -18.3% (inactive). In the case of `COc1ccc(-c2c(-c3cc(OC)cc(OC)c3)n(C)c3ccc(-c4ccn[nH]4)cc23)cc1`, the inhibition is reported as -12.7% (inactive). In the case of `Cc1cccc(NC(=O)C2CCCN(C(=O)Nc3ccc(F)cc3)C2)c1C` (stereo not given), the inhibition is reported as 36% (active). `CC(C)N(C(=O)Cn1cc(SCC(=O)N2CCCC2)c2ccccc21)C(C)C` was tested, and the inhibition was 13.5% (inactive). For `OC(COc1ccc(Br)cc1)CN1CCCC1` (stereo not given), the inhibition was 15.6% (inactive). In the case of `CCc1ccc(CCC(=O)Nc2ccc(S(N)(=O)=O)cc2)o1`, the inhibition is reported as 43.5% (active). `CN(c1ccccc1)S(=O)(=O)c1cccc(NC(=O)Cc2ccc(Cl)cc2)c1` was tested, and the inhibition was -11.8% (inactive). For `Brc1ccc(CN2CC[C@H]3C=CCc4cccc(c43)C2)cc1`, the inhibition was -16.8% (inactive). In the case of `CC1CCCN(CCOCCOc2ccccc2-c2ccccc2)C1` (stereo not given), the inhibition is reported as 80.4% (active). With `O=C(CN1C(=O)NC2(CCCCC2)C1=O)N1CCN(C(=O)c2cccs2)CC1` the inhibition was -4.48% (inactive). In the case of `Cc1cc(C(=O)N/N=C/c2ccccc2[N+](=O)[O-])c(C)o1`, the inhibition is reported as 2.69% (inactive). In the case of `CC(=O)C[C@@H](O)CC(=O)[C@H]1OC(=O)CCCCCCc2ccccc21`, the inhibition is reported as 3.89% (inactive). For `CC(=O)Nc1cccc(/C(C)=N/NC(=O)c2c(-c3ccccc3Cl)noc2C)c1`, the inhibition was -13% (inactive). `O=C(Cn1[nH]c(=O)c2ccccc2c1=O)Nc1cccc(-c2nnc3n2CCCCC3)c1` was tested, and the inhibition was -20.7% (inactive). With `COC(=O)Cc1cc(=O)n(-c2nc3ccccc3s2)[nH]1` the inhibition was 36.2% (active). With `Cc1cccc(-c2ncc(CN3CCC(CO)(CCCc4ccccc4)CC3)cn2)c1` the inhibition was 6.88% (inactive). With `Cc1c(NC(=O)CSc2nnc(-c3cccnc3)n2N)c(=O)n(-c2ccccc2)n1C` the inhibition was 7.44% (inactive). With `CC(C)(COC(=O)Nc1ccccc1)COC(=O)Nc1ccccc1` the inhibition was -9.72% (inactive). For `Cc1ccc2c(c1)C1CN(C)CCC1N2S(=O)(=O)c1cccc(F)c1` (stereo not given), the inhibition was -6.37% (inactive). `O=C(COC(=O)Cn1[nH]c(=O)c2ccccc2c1=O)Nc1ncc(Cl)cc1Cl` was tested, and the inhibition was -24.9% (inactive). `O=C(CSc1nc2[nH]c(=O)[nH]c(=O)c2s1)Nc1cccc(F)c1` was tested, and the inhibition was -3.77% (inactive). `O=C(c1ccc(F)cc1)C1CCN(Cc2cn[nH]c2-c2ccccc2)CC1` was tested, and the inhibition was 56% (active). `O=C(Nc1nnc(CCc2ccccc2)s1)C1CCCO1` (stereo not given) was tested, and the inhibition was -19.8% (inactive). With `CN(C(=O)COC(=O)c1cc(=O)[nH]c2ccccc12)C1CCCCC1` the inhibition was 6.97% (inactive). With `NS(=O)(=O)c1ccc(NC(=O)COC(=O)c2ccco2)cc1` the inhibition was 38.5% (active). With `COc1ccccc1N1CCN(CC(=O)Nc2ccnn2C2CCCC2)CC1` the inhibition was 14.3% (inactive). In the case of `COc1ccc(CCNC(=O)COC(=O)Cc2cccc(F)c2)cc1`, the inhibition is reported as 6.51% (inactive). For `Cc1cc(C(=O)Nc2ccc(C)c(S(=O)(=O)N3CCOCC3)c2)c2ccccc2n1`, the inhibition was 3.28% (inactive). `Cc1nn(Cc2ccccc2)c(C)c1CNC(=O)c1ccc(F)c(S(=O)(=O)N2CCOCC2)c1` was tested, and the inhibition was 5.64% (inactive). `CS(=O)(=O)c1ccc2nc(NC(=O)CN3CCCCCC3)sc2c1` was tested, and the inhibition was -16.3% (inactive). For `COc1cccc(C(=O)N2CCCC(CCC(=O)NCc3ccc(F)c(F)c3)C2)c1` (stereo not given), the inhibition was 34.4% (active). In the case of `CC(C)c1csc(CN2CCC(CO)(Cc3ccccc3)CC2)n1`, the inhibition is reported as 0.256% (inactive). `O=C(NCCCn1ccnc1)c1cc(-c2ccccc2)on1` was tested, and the inhibition was 7.61% (inactive). For `O=C(NC1CCN(Cc2ccccc2)CC1)c1ccc(Oc2cc(Cl)cc(Cl)c2)o1`, the inhibition was 26.7% (inactive). `Cc1cc(NC(=O)Nc2ccccc2)n(-c2ccccc2)n1` was tested, and the inhibition was 31.4% (active). With `OCC1(CCc2ccccc2)CCN(Cc2ccc3nsnc3c2)CC1` the inhibition was 36.1% (active). `Cc1noc(C)c1COc1ccc(C(=O)NCCOc2ccccc2)cc1` was tested, and the inhibition was -11% (inactive). With `CCCCCCSc1nsc(N)n1` the inhibition was 51.1% (active). `COc1ccc(CNC(=O)COc2ccccc2C(=O)c2cnn(-c3ccccc3)c2)cc1OC` was tested, and the inhibition was 7.52% (inactive). For `Cc1ccccc1C(=O)NC(=S)Nc1ccc(N2CCN(C(=O)c3ccccc3)CC2)cc1`, the inhibition was -1.88% (inactive). `NC(=O)c1nsc(C(=O)N(CCCN2CCOCC2)C(C(=O)NC2CCCCC2)c2ccc(Cl)cc2)c1N` (stereo not given) was tested, and the inhibition was 30.5% (active). For `COc1ccc(CN2CCN(Cc3cn(C)nc3-c3ccccc3)CC2CCO)c(C)c1C` (stereo not given), the inhibition was 33.2% (active). In the case of `Cc1ccc2[nH]c(=O)c(CN3CCCCC3)c(-c3ccccc3)c2c1`, the inhibition is reported as -4.98% (inactive). With `O=C(CN1CCN(c2ccccc2O)CC1)NC(=O)NCc1ccccc1` the inhibition was -6.15% (inactive). For `COc1ccc(CCNC(=O)c2cnc(Cl)c(Cl)c2)cc1`, the inhibition was 2.2% (inactive). In the case of `CC(C)N(C(=O)CN1CCN(S(=O)(=O)c2ccc(Br)s2)CC1)C(C)C`, the inhibition is reported as -1.58% (inactive). For `Fc1cccc(Cl)c1CSc1ccc(-c2ccco2)nn1`, the inhibition was -10.9% (inactive). For `CN(C)CCCN1C(=O)CSC1c1ccc([N+](=O)[O-])cc1` (stereo not given), the inhibition was 34% (active). With `Cc1ccc2nnn(Cc3cccc(C(C)(C)C)c3O)c2c1` the inhibition was 6.04% (inactive). In the case of `CCOC(=O)Nc1ccc(S(=O)(=O)N(C)C(C)C)cc1`, the inhibition is reported as 2.07% (inactive). In the case of `OC(CNCCc1ccc(Cl)cc1Cl)COc1ccccc1` (stereo not given), the inhibition is reported as -28.1% (inactive). In the case of `O=C(Nc1ccc(N2CCOCC2)c(Cl)c1)c1ccc(S(=O)(=O)N2CCOCC2)cc1`, the inhibition is reported as 34.4% (active). With `O=C(COC(=O)c1cc(S(=O)(=O)N2CCOCC2)ccc1Cl)NCCc1ccccc1` the inhibition was -3.61% (inactive). With `CC(O)c1nc2c(c(=O)n(C)c(=O)n2C)n1C` (stereo not given) the inhibition was 0.261% (inactive). With `CC(C)(C)C(=O)OCc1nc(-c2ccc(O)c(O)c2)cs1` the inhibition was 93.7% (active). For `O=C(Nc1cccc(NC(=O)c2ccccc2[N+](=O)[O-])c1)c1ccccc1Cl`, the inhibition was 3.86% (inactive). `Cc1ccc(NC(=S)N(CCN2CCCCC2)Cc2ccco2)cc1C` was tested, and the inhibition was 50.8% (active). With `Cc1ccc(NC(=S)N(Cc2ccco2)C(C)c2cccs2)cc1` (stereo not given) the inhibition was -6.52% (inactive). With `COc1ccc(C2CC(=O)NC(=O)C2)cc1` the inhibition was -28.9% (inactive). For `O=C(OCc1nnc(-c2ccccc2)o1)c1cc(=O)[nH]c2ccccc12`, the inhibition was 6.34% (inactive). With `CC1CCC(NC(=O)CNC(=O)c2ccc3ccccc3c2)CC1` (stereo not given) the inhibition was -11% (inactive). `COc1ccc(Cl)cc1NC(=O)CN(C)C(=O)c1ccc2n[nH]nc2c1` was tested, and the inhibition was -5.47% (inactive). With `COc1ccc(NC(=O)c2sc(N)nc2-c2ccccc2)cc1` the inhibition was -6.34% (inactive). `Cc1c(C(=O)NNC(=O)c2ccncc2)oc2ccccc12` was tested, and the inhibition was 13.9% (inactive). For `Cc1cccc2c1N(CC(=O)OC(C)C)C(=O)C2=O`, the inhibition was 0.945% (inactive). For `COc1ccc(Cc2nnnn2CC(=O)O)cc1`, the inhibition was 35.2% (active). `Cc1cccc(NC(=O)C2CCCN(C(=O)NCc3ccccc3)C2)c1C` (stereo not given) was tested, and the inhibition was -14.3% (inactive). For `Cc1ccc(CNC(=O)c2cc(-c3ccccc3C)n(CC3CC(c4cccc([N+](=O)[O-])c4)=NO3)n2)cc1` (stereo not given), the inhibition was 6.93% (inactive). In the case of `CC1CCCCC1NC(=O)COC(=O)Cc1ccc(Cl)cc1` (stereo not given), the inhibition is reported as -14.4% (inactive). For `O=S(=O)(c1ccc(SCc2ccccc2)nc1)N1CCCCCC1`, the inhibition was -5.53% (inactive). For `CCCn1cc(SCC(N)=O)c2ccccc21`, the inhibition was 31.1% (active). With `O=C(COc1ccc([N+](=O)[O-])cc1)Nc1ccc(N2CCCC2)cc1` the inhibition was -10.9% (inactive). For `S=C(Nc1cccc(Cl)c1)Nc1ccc2cn[nH]c2c1`, the inhibition was -2.72% (inactive). For `CC(=O)Nc1ccc(/C=N/NC(=O)c2cccs2)cc1`, the inhibition was -20.3% (inactive). For `Cc1ccc(S(=O)(=O)Nc2nc(CN3CCOCC3)nc3sc(C)c(C)c23)cc1`, the inhibition was -2.97% (inactive). In the case of `COCCN(CCOC)C(=S)Nc1ccccc1Cl`, the inhibition is reported as 3.22% (inactive). `COc1cc(CNCc2cccs2)cc(Br)c1OC` was tested, and the inhibition was -4.22% (inactive). With `Cc1nn(-c2ccccc2)c(Cl)c1C(=O)Nc1ccccc1` the inhibition was -28.3% (inactive). `O=C(COC(=O)C1CC2CCCC(C1)C2=O)NC(=O)c1ccccc1` (stereo not given) was tested, and the inhibition was -17.3% (inactive). In the case of `O=S(=O)(Nc1ccc(-n2cnnn2)cc1)c1ccc(Cl)cc1`, the inhibition is reported as -3.4% (inactive). `COc1ccc(OC)c(CN2CCN(C(=O)CNC(=O)c3cc(C)cc(C)c3)CC2)c1` was tested, and the inhibition was -4.53% (inactive). In the case of `CC(=O)N1C(=O)C2(Nc3ccccc3N2)c2ccccc21`, the inhibition is reported as 34.2% (active). With `Cc1ccc(Nc2nnc(SC(C)C(=O)NC3CC3)s2)cc1` (stereo not given) the inhibition was -31.5% (inactive). With `CN(C)S(=O)(=O)c1ccc(C(=O)NCC2(N3CCOCC3)CCCCC2)cc1` the inhibition was 8.22% (inactive). In the case of `Cc1nnc(SCC(=O)N/N=C/c2cn(-c3ccccc3)nc2-c2ccc(F)cc2)n1-c1ccccc1`, the inhibition is reported as -8.35% (inactive). `Cc1c(C)c2ccc(OCC(=O)N3CCC(C(=O)O)CC3)c(C)c2oc1=O` was tested, and the inhibition was 2.01% (inactive).
